# Source: PubChem BioAssay AID435019 (Southern Research Specialized Biocontainment Screening …, 2010)
# The whole screen tested about 2,300 compounds, of which about 1,200 (52%) were called active. How the calls were made is not given here. So high a share suggests a set chosen from earlier hits. The list shows a part of the results. Measured potencies and affinities stand elsewhere.
# Assay: mammalian cell cytotoxicity, dose response, cytotoxicity control for M. tuberculosis inhibitor project (AID 435019);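 further: lower values mean fewer viable cells so more cytotoxicity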
# Conditions: cytotoxicity counter-screen; series mostly up to 40 µM
row,SMILES,outcome
1,CNC(CC(C)C)C(=O)NC1C(=O)NC(CC(N)=O)C(=O)NC2C(=O)NC3C(=O)NC(C(=O)NC(C(=O)O)c4cc(O)cc(O)c4-c4cc3ccc4O)C(O)c3ccc(c(Cl)c3)Oc3cc2cc(c3OC2OC(CO)C(O)C(O)C2OC2C[C@](C)(N)C(O)C(C)O2)Oc2ccc(cc2Cl)C1O (stereo partly specified),inactive
2,COc1cc(C)ccc1S(=O)(=O)N1CCN(C23CC4CC(CC(C4)C2)C3)CC1,inactive
3,Brc1ccc(-c2nc3ncccn3c2Nc2ccc3c(c2)OCCO3)o1,inactive
4,COC(=O)[C@@H](NC(=O)O[C@@H]1C(=O)c2ccc(OC)cc2O[C@H]1c1cccc(C(F)(F)F)c1)C(C)C,inactive
5,Cc1ccn2nc(S(=O)(=O)Nc3c(F)cccc3F)nc2n1,inactive
6,Cc1ccc(OC(=O)CCN2C(=O)c3ccccc3C2=O)cc1C,inactive
7,O=[N+]([O-])c1ccc(N2CCCCC2)s1,inactive
8,Cc1ccc(C)c(C2C(=O)c3ccccc3C2=O)c1,inactive
9,NN(Cc1ccccc1)C(=S)Nc1ccc(Cl)c(Cl)c1,inactive
10,C=C(C)C1Cc2c(C)nn(-c3nc(C)cc(C)n3)c2C1 (stereo unspecified),inactive
11,O=C(/C=C/c1ccccc1)N1CCN(CCN2C(=O)c3cccc4cccc(c34)C2=O)CC1,inactive
12,COc1ccc(C(=O)NNc2ccccc2)cc1OC,inactive
13,O=C(CSC1=Nc2ccccc2C2=NC(c3ccccc3)C(=O)N12)NC1CCCCC1 (stereo unspecified),inactive
14,CN1C(=O)CC(c2ccccc2)C1=O (stereo unspecified),inactive
15,c1ccc(NNC2=NCCCCC2)cc1,inactive
16,COc1cc(/C=C/c2cc[n+](C)cc2)ccc1OCC(=O)Nc1ccc(Cl)c(Cl)c1,inactive
17,COC(=O)c1ccc(NC(=S)NC(=O)C2CCC2)cc1,inactive
18,CC1(c2ccc(Cl)c(Cl)c2)NC(=S)N2C1NC(=S)N2c1ccccc1 (stereo unspecified),inactive
19,Cc1cc(-c2ccc(Cl)cc2)c2cnn(C(C)C)c2n1,inactive
20,Cc1ccc(-c2nc3ccsc3c(=O)o2)cc1,inactive
21,COC(=O)C(C)Oc1ccc(-c2nccc(-c3ccccn3)n2)cc1 (stereo unspecified),inactive
22,CCCCSCCCNC(=O)c1cn(CC)c2ccc(S(=O)(=O)N3CCOCC3)cc2c1=O,inactive

row,SMILES,outcome
1,COc1ccc(C(=O)C[n+]2ccc3c(c2)nc(-c2cc(OC)c(OC)cc2OC)n3C)cc1,inactive
2,Nc1nc(CN2CCN(c3ccccc3F)CC2)nc(N2CCCc3ccccc32)n1,inactive
3,CCCc1cc(-c2nc(-c3ccc(Br)cc3)cs2)ccn1,inactive
4,CC(=O)c1cccc(NC(=O)C2C3C=CC(C3=C(c3ccccc3)c3ccccc3)C2C(=O)O)c1 (stereo unspecified),inactive
5,CCOc1ccc(NC(=O)CSc2nc(O)c(C)c(=O)n2-c2ccc(F)cc2)cc1,inactive
6,COc1cccc(C(=O)NC2CC3CCCC(C2)N3CC(=O)Nc2ccc(N(C)C)cc2)c1 (stereo unspecified),inactive
7,Cc1ccc2c(c1)c1c3n2CCN=C3CCC1,inactive
8,CC(C)Nc1nc(NC(C)C)nc(N(C)N)n1,inactive
9,CCOc1cccc(C=Nc2cc(C)cc(C)c2O)c1O,inactive
10,O=[N+]([O-])c1cc(-c2ccc(/C=N\n3cnnc3)o2)cc([N+](=O)[O-])c1,inactive
11,O=[N+]([O-])c1ccc(-c2ccc(/C=N/c3c(-c4ccco4)nc4ccccn34)o2)cc1,inactive
12,CCCCCC1CC(CC(=O)NC(=S)Nc2ccc([N+](=O)[O-])cc2)C(=O)O1 (stereo unspecified),inactive
13,CCOC(=O)C(C)Sc1ncnc2c1nnn2-c1ccc(F)cc1 (stereo unspecified),inactive
14,COc1ccc(-c2ccc(C#N)c(SCC(=O)OCc3ccccc3)n2)cc1OC,inactive
15,CC1(C)C2CCC1(C)C(OCC[N+](C)(C)CC(=O)OC1CCCCC1)C2 (stereo unspecified),inactive
16,CC(=O)CCSc1ncnc2sc(-c3ccccc3)cc12,inactive
17,Nn1c(SCc2ccccc2)nc2ccccc21,inactive
18,COC(=O)CCc1nc2c(C#N)c(-c3ccc(Cl)cc3)ccn2n1,inactive
19,CC(C)(C)c1ccc(OCCCC(=O)NC2=NCCS2)cc1,inactive
20,CCOC(=O)c1sc2nc(C)nc(SC(C)C(=O)N(C)c3ccccc3)c2c1C (stereo unspecified),inactive
21,O=C(CCCC(=O)OCC(=O)c1cccs1)Nc1ccc(Oc2ccccc2)cc1,inactive
22,CCc1cc2c(=O)n(C(C)C(=O)OC3CCCCC3)cnc2s1 (stereo unspecified),inactive

row,SMILES,outcome
1,COc1ccc(N(CC(=O)Nc2ccccc2C(N)=O)S(=O)(=O)c2ccc(C)c([N+](=O)[O-])c2)cc1,inactive
2,Cc1ccc(S(=O)(=O)NNC(=O)c2cc([N+](=O)[O-])c(C)c([N+](=O)[O-])c2)cc1,inactive
3,CCc1cccc2c(=O)c(C(=O)N3CCOCC3)c[nH]c12,inactive
4,COc1ccc(N=Cc2ccc(CNS(=O)(=O)c3ccc(Cl)cc3)o2)cc1,inactive
5,CN(C)c1ccc(CNC2C3CC4CC(C3)CC2C4)cc1 (stereo unspecified),inactive
6,CCCCCCCCCCNC(=O)C(=O)Nc1ccccn1,inactive
7,CCOc1ccccc1NC(=O)C12CC3CC(C1)CC(c1ccc(C)cc1)(C3)C2,inactive
8,C[C@H](O)[C@H](O)[C@H]1CNc2nc(N)[nH]c(=O)c2N1,inactive
9,Cc1cc(C)cc(NC(=O)CCc2ccc(C)o2)c1,inactive
10,O=C(NC1CCCCC1)C1CC(=O)N(c2cccc([N+](=O)[O-])c2)C1 (stereo unspecified),inactive
11,Cc1cc(C(=O)COC(=O)C2=COCCO2)c(C)n1-c1cccc(F)c1,inactive
12,CC(=O)OC1=Cc2c(ccc3ccc(=O)oc23)OC1(C)C,inactive
13,COc1ccc(NCc2nnc(SCC(=O)c3ccc(OC)cc3)o2)cc1,inactive
14,COc1ccc(/C(O)=C/Sc2nnc(Cc3ccccc3)o2)cc1,inactive
15,Nc1ccc2c(c1)nnn2-c1ccccc1,inactive
16,COc1cc(/C=C(\C#N)c2nc3c(s2)CC(C)CC3)ccc1O (stereo unspecified),inactive
17,CCC[C@@H]1C[C@@H](C(=O)NC(C(C)Cl)[C@H]2O[C@H](SC)[C@H](O)[C@@H](O)[C@H]2O)N(C)C1 (stereo partly specified),inactive
18,Nc1ccc(Oc2ccc3c(c2)OCO3)cc1,inactive
19,O=C1NN(c2ccc(Br)cc2)C(=O)/C1=C\c1ccc(O)cc1O,inactive
20,C=CCOc1ccc(C2=NOC(C(=O)Nc3ccc4c(c3)OCCO4)C2)cc1 (stereo unspecified),inactive
21,COc1ccccc1NC(=O)CN1CCN(CC(=O)Nc2ccc3c(c2)OCO3)CC1,inactive
22,Nc1ncc2[nH]cnc2n1,inactive

row,SMILES,outcome
1,C[C@]12C=CC(=O)C=C1CC[C@@H]1C2=CC[C@]2(C)[C@@H](C(=O)CN3CCN(c4cc(N5CCCC5)nc(N5CCCC5)n4)CC3)CC[C@@H]12,inactive
2,COc1ccc(/C=N/Nc2nncn2N)cc1Br,inactive
3,CCOC(=O)CSc1snnc1-c1ccccc1,inactive
4,CCc1ccc(CCOc2ccc(CC3SC(=O)NC3=O)cc2)nc1 (stereo unspecified),inactive
5,Cc1cc(C)n(C(=O)c2ccc([N+](=O)[O-])cc2[N+](=O)[O-])n1,inactive
6,Cc1ccc(NC(=O)c2ccc(CSc3nnc(C)s3)cc2)c(C)c1,inactive
7,COC(=O)c1cc(NC(=O)c2c(F)c(F)c(F)c(F)c2F)cc(C(=O)OC)c1,inactive
8,C=CC[n+]1ccn(-c2nc3ccccc3nc2[N-]S(=O)(=O)c2cccs2)c1,inactive
9,C/C(CC(=O)Nc1ccc2c(c1)OCCO2)=N\NC(=O)c1ccccc1F,inactive
10,N#CC(C(=O)NCc1ccco1)c1nc2ccccc2nc1N1CCOCC1 (stereo unspecified),inactive
11,CCOC(=O)C1CCN(c2nc3cc(OC)ccc3cc2C#N)CC1,inactive
12,O=C(/C=C\c1cccs1)N1CCN(Cc2ccc3c(c2)OCO3)CC1,inactive
13,COC(=O)C1CC(=O)N(c2ccc(OCc3ccccc3Cl)cc2)C1 (stereo unspecified),inactive
14,CCCn1nnc(NC(=O)COc2ccc(CC)cc2)n1,inactive
15,CCOC(=O)c1cnc2ccc(OCC)cc2c1N1CCN(c2ccccc2)CC1,inactive
16,CCOC(=O)c1cc(-c2ccccc2)nc2c1c(C)nn2-c1ccccn1,inactive
17,COc1ccc(OCc2nnc3n2N=C(c2ccccc2)C(CC(=O)O)S3)cc1 (stereo unspecified),inactive
18,CCOc1ccc(C2=Nc3ccc(Br)cc3C(c3ccc(N4CCOCC4)cc3)=NN2)cc1,inactive
19,Cc1ccsc1/C=C1\SC(N2CCOCC2)=NC1=O,inactive
20,Cc1nc(S/C(=C/c2ccc(-c3ccc(Cl)cc3)o2)C(=O)O)n[nH]1,inactive
21,CSCCC(=O)N1CCCC(CNC(=O)c2ccc(-c3ccccc3)cc2)C1 (stereo unspecified),inactive
22,Cc1cc(C)c(C(N)=O)c(SCC(=O)c2ccc(Cl)cc2)n1,inactive

row,SMILES,outcome
1,CCC(=O)c1ccc(OCC(=O)OCC(=O)c2cc(C)n(C3CC3)c2C)cc1,inactive
2,COc1ccc2c(c1)CC/C(=C\C=C\c1ccccc1OC)C2=O,inactive
3,COc1ccc(N=Cc2c[nH][nH]c2=O)cc1,inactive
4,O=S(=O)(Nc1ccn(-c2ccccc2)n1)c1ccc(Br)cc1,inactive
5,CCC(C)OC(=O)C(C)Oc1ccc(-c2ccccc2)cc1 (stereo unspecified),inactive
6,O=c1ccn(-c2ccccc2)[nH]1,inactive
7,Cc1ccc(NC(=O)CNCc2cccs2)cc1Br,inactive
8,O=C(c1cccc([N+](=O)[O-])c1)N1CCN(c2ccc(N3CCOCC3)nn2)CC1,inactive
9,CCOP(=O)(OCC)/C(=C/N1CCCCC1)NC(=O)c1ccccc1,inactive
10,Cc1nnc(SCc2ccccc2Cl)n(N)c1=O,inactive
11,Cc1ccccc1CSc1nsc(N)n1,inactive
12,CN(CCCCCCCCCCN(C)C(=O)Oc1cccc([N+](C)(C)C)c1)C(=O)Oc1cccc([N+](C)(C)C)c1,inactive
13,CCOC(=O)c1ccc(Nc2cc3ccccc3c(=O)[nH]2)cc1,inactive
14,CCOC(=O)c1ccc(NC(=S)Nc2ccc3[nH]c(=O)[nH]c3c2)cc1,inactive
15,CC(C)(C)OC(=O)NNC(=S)NC1CCCCC1,inactive
16,CCOC(=O)CNC(=O)c1sc2ncnc(N3CCc4ccccc4C3)c2c1C,inactive
17,CCOc1ccc(NC(=O)c2sc3nc(C)nc(N4CCOCC4)c3c2C)cc1,inactive
18,O=C(Nc1ccc(-c2noc(CCc3ccccc3)n2)cc1)c1cccnc1,inactive
